Screening data: PubChem BioAssay, The Scripps Research Institute Molecular Screening Center
In the library only some 1.8% were active in any assay of this set; here they are far more common.
LYPLA1 counter: LYPLA1 inhibitors, primary screen, counter-screen for PME1 inhibitor project, biochemical, fluorescence polarization, FP-Rh probe ABPP | 320,000 tested, 0.16% active | recombinant LYPLA1 | inhibition, % at 5.9 µM | Acyl-protein thioesterase 1 (Homo sapiens), O75608;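 active = inhibition above the mean of all tested compounds plus 3 SD, set per campaign, cut at about 14% in these data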;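 also: inhibitors block serine hydrolase probe labeling of LYPLA1 so polarization falls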
Target sequence (O75608 whole entry, looked up): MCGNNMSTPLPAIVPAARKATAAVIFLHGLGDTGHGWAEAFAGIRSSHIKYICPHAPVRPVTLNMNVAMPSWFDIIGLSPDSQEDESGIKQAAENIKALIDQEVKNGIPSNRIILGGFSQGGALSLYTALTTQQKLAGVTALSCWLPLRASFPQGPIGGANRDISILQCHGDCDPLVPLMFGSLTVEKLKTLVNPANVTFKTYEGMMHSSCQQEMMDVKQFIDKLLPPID
PME-1 inh: PME-1 inhibitors via competitive probe labeling, primary screen, biochemical, fluorescence polarization, FP-Rh probe, HTS | recombinant PME-1 | inhibition, % at 5.9 µM | 320,000 tested, 0.53% active | AID 2130, 2009;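 active = inhibition above the campaign mean of all compounds plus 3 SD, cut at about 26% in these data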;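 also: competitive labeling of PME-1 active site by serine hydrolase directed probe; inhibitors block probe labeling so polarization falls and inhibition rises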
Fam108B counter: mouse Fam108B serine hydrolase inhibitors, primary screen, counter-screen for RBBP9 inhibitor project, biochemical, fluorescence polarization; recombinant Fam108B, FP-Rh probe fluorescence polarization; AID 1947, 2009; inhibition, % at 9.51 µM; 300,000 tested, 0.33% active;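 active = inhibition above the screen mean inhibition plus 3 SD, computed separately per campaign, cut at about 18% in these data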;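 also: inhibitors lower polarization as less probe binds the enzyme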
PAD4 inh: human PAD4 inhibitors, primary screen, biochemical, fluorescence polarization, 1536-well format; recombinant PAD4, RCA probe fluorescence polarization; Protein-arginine deiminase type-4 (Homo sapiens), Q9UM07; 330,000 tested, 0.41% active; AID 485272, 2010; inhibition, % at 6.36 µM;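 active = percent inhibition above a cutoff equal to the mean of all tested compounds plus 3 SD, cut at about 15% in these data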
LYPLA2 counter: LYPLA2 inhibitors, primary screen, counter-screen for PME1 inhibitor project, biochemical, fluorescence polarization, FP-Rh probe ABPP; Acyl-protein thioesterase 2 (Homo sapiens), O95372; recombinant LYPLA2; inhibition, % at 5.9 µM; 320,000 tested, 0.38% active; AID 2177, 2009;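 active = inhibition above the screen-wide mean plus 3 SD, limit set per campaign, cut at about 26% in these data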
GSTO1 counter: inhibitors of recombinant GSTO1, primary screen, counter-screen for RBBP9 inhibitor project, biochemical, fluorescence polarization. AID 1974, 2009. 300,000 tested, 1.1% active. inhibition, % at 5.96 µM. activity-based probe fluorescence polarization;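 active = inhibition above the campaign mean inhibition plus 3 SD, cut at about 35% in these data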
Target sequence (P78417 whole entry, looked up): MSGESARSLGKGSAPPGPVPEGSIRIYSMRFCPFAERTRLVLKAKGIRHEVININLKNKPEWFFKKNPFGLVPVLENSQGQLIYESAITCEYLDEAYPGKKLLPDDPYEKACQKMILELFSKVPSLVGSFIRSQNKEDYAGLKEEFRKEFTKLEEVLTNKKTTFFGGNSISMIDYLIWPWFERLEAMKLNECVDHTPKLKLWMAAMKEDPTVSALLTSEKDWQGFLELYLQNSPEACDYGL
GSTO1 confirm: GSTO1 inhibitor hit confirmation, counter-screen for RBBP9 inhibitor project, biochemical, fluorescence polarization, triplicate; shares compounds with GSTO1 counter; recombinant GSTO1, probe fluorescence polarization; inhibition, % at 5.96 µM; 2,400 tested, 54% active; AID 2176, 2009;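 active = inhibition above the primary screen's cutoff, its mean inhibition plus 3 SD, cut at about 35% in these data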;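 also: loss of polarization as inhibitors block binding of rhodamine sulfonate ester activity probe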
GSTO1 recomb ABPP: inhibitors of purified human GSTO1, late-stage follow-up, biochemical, gel ABPP, SE-Rh probe, percent inhibition | shares compounds with GSTO1 counter | recombinant GSTO1, gel ABPP SE-Rh probe fluorescence | inhibition, % at 1 µM | 130 tested, 30% active | AID 463110, 2010;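 active = inhibition of the enzyme GSTO1 above about 75%, limit read from the data; inactive = inhibition below that limit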
A number is an active result; . = inactive; / = no result shown.

SMILES	LYPLA1 counter	PME-1 inh	Fam108B counter	PAD4 inh	LYPLA2 counter	GSTO1 counter	GSTO1 confirm	others
O=C1C=CC(=O)C(C2=C3C(=O)N(CCc4ccccc4)CC(=O)N3CCC2)=C1	.	.	.	.	.	75	.
CC(=O)N(c1nc(/C=C\C(=O)O)cs1)c1ccccc1F	.	.	.	.	.	.	/
CC(C)CCOCC(=O)Nc1cccc(C(=O)O)c1	.	.	.	.	.	.	/
Cc1cc(C)c(OCC(=O)N(C)CC(=O)Nc2ccc(N3CCOCC3)cc2)c(C)c1	.	.	.	.	.	.	/
CCCCN(C(=O)c1cccc(-n2cccc2)c1)c1c(N)n(Cc2ccccc2)c(=O)[nH]c1=O	.	.	.	.	.	58	.
COC(=O)CCC(=O)OC1(C)C(=O)C2=CN(C3CCCC3)C(c3ccc(OC)cc3)=CC2=C(Br)C1=O (centres undefined)	.	.	.	.	.	50	.
COC(=O)N/N=C/c1cn(Cc2ccccc2F)c2ccccc12	.	.	.	.	.	.	/
O=C(Nn1cnc2ccccc2c1=O)c1ccccc1Cl	.	.	.	.	.	.	/
Cn1c(=O)oc2cc(NC(=O)CCl)ccc21	.	.	.	.	.	76	87
O=c1oc2ccccc2c2oc3cc(O)c(O)cc3c12	.	.	.	.	.	49	.
Cc1ccc(C)c(NC(=S)Nc2cccc3cnccc23)c1	.	.	.	.	.	.	/
N#CC(C#SN)=C1CCCCC1	.	.	.	.	.	52	.
COc1cccc(C(=O)COc2ccccc2-c2ccccc2)c1	.	.	.	.	.	.	/
COc1ccc(Br)cc1-c1nc(CCl)cs1	.	.	.	.	.	72	97	GSTO1 recomb ABPP=.
Cc1cc(C(=O)CN2C(=O)c3ccccc3S2(=O)=O)c(C)n1CC1CCCO1 (centres undefined)	.	.	.	.	.	73	.
O=C(O)c1cc2c(cn1)[nH]c1ccccc12	.	.	.	.	.	56	.
O=[N+]([O-])c1cc([N+](=O)[O-])c2cccnc2c1Oc1ccccc1O	.	.	.	.	.	50	.
CC(C)(C)OC(=O)C[C@@H]1C/C=C\C[C@@H](CC(=O)N(CCO)Cc2ccccc2)C(=O)N[C@H](C(C)(C)C)COC1=O	/	/	/	.	/	/	/
CC(=O)Nc1ccc(S(=O)(=O)N2CCN(Cc3cccs3)CC2)cc1	.	.	.	.	.	.	/
O=C(CN1C(=O)NC(c2ccccc2)(c2ccccc2)C1=O)c1c[nH]c2ccccc12	.	.	.	.	.	.	/
CN(Cc1ccccc1)S(=O)(=O)c1ccccc1[N+](=O)[O-]	.	.	.	.	.	.	/
CC(/C=C1\SC(=S)N(CCC(=O)Nc2nc(C)cs2)C1=O)=C\c1ccccc1	.	.	.	.	.	.	/
CSc1ncccc1C(=O)OCC(=O)NC1CCCCC1	.	.	/	.	.	/	/
O=C(NC(C(=O)N/N=C/c1cccnc1)c1n[nH]c(=O)c2ccccc12)c1ccccc1 (centres undefined)	.	.	.	.	.	.	/
CCCCCCC1CC(CCC(=O)Nc2ccc([N+](=O)[O-])cc2)C(=O)O1 (centres undefined)	.	.	.	.	.	.	/
SMILES	LYPLA1 counter	PME-1 inh	Fam108B counter	PAD4 inh	LYPLA2 counter	GSTO1 counter	GSTO1 confirm	others
CC1=CC(C)(C)Nc2ccc(OC(=O)CN3C(=O)CCC3=O)cc21	.	.	.	.	.	62	.
COC(=O)Cc1c(C)[nH]n(-c2cc(Cl)cc(Cl)c2)c1=O	.	.	.	.	.	47	.
O=C1CC(N2CCOCC2)=NN1c1ccc([N+](=O)[O-])cc1	.	.	.	.	.	48	.
CC(NC(=O)c1ccc(NC(=O)CC2SC(N3CCCC3)=NC2=O)cc1)c1ccc(F)cc1 (centres undefined)	.	.	/	.	.	/	/
Oc1c(C=NCc2ccc(F)cc2)[nH]c2ccc(Br)c(Cl)c12	.	.	.	.	.	48	.
Cc1nnc2c(SC(C)C)nc3ccccc3n12	.	.	.	.	.	42	.
Cc1c(C=O)c(Cl)n(C)c(=O)c1C#N	.	.	.	27	.	53	84
Cc1nnc(N/N=C/c2c(O)n(-c3cccc(C(F)(F)F)c3)c(=O)c3ccccc23)[nH]c1=O	.	.	.	.	.	39	.
Nc1cc(N)c(OCC(F)(F)F)cc1OCC(F)(F)F	.	.	.	55	.	80	64
COc1cccc(-n2c(SCC(=O)N3CCCCC3)nc3c([nH]c4ccccc43)c2=O)c1	.	.	.	.	.	.	/
N#C/C(=C\c1ccc(O)c(O)c1)C(=O)Nc1cccc2ncccc12	.	28	.	.	.	56	.
CSCCC(NC(=O)COc1ccccc1)C(=O)N1CC(C)OC(C)C1 (centres undefined)	.	.	/	.	.	/	/
CCN(CC(=O)NCc1ccc(Cl)cc1)C(=O)CSCC(=O)Nc1cccc(C)c1	.	.	.	.	.	44	.
CSc1ccc(CCCCCCOC(=O)C(C)(C)C)cc1	.	.	/	.	.	/	/
COc1ccc(S(=O)(=O)NCCSC(C)(C)C)cc1	.	.	.	.	.	.	/
O=C(CSc1ccccn1)Nc1ccc(NC(=O)CSc2ccccn2)cc1	.	.	.	.	.	.	/
O=C(O)C1CCN(S(=O)(=O)Cc2ccccc2)CC1	.	.	.	.	.	.	/
CC1(C)CNc2cc(N)ccc2S1	.	.	.	.	.	39	.
CC1Cc2cc(S(=O)(=O)N3CCC(C(=O)N4CCCCC4)CC3)ccc2N1C(=O)C1CC1 (centres undefined)	.	.	.	.	.	.	/
Cc1nnc(NC(=O)CN2CCN(Cc3ccccc3)CC2)s1	.	.	.	.	.	46	.
Cc1noc(NS(=O)(=O)c2ccc(NC(=O)CSc3ncccn3)cc2)c1C	.	.	.	.	.	55	.
Cc1ccc2c(c1)N(C(=O)CCC(=O)N1CCCCC1)CCO2	.	.	.	.	.	.	/
COc1ccc(-c2nnc(-c3ccc(N)cc3)o2)cc1	.	.	.	.	.	.	/
O=C1[C@@H]2[C@H](C(=O)N1Cc1ccco1)[C@H]1C=C[C@@H]2C1	.	.	.	.	.	.	/
